Screening data as filed in PubChem.
Rows were chosen to be rich in hits. Some 7.9% of all compounds tested hit in one or more screens of this group.
HCMV antiviral: human cytomegalovirus inhibition | 410,000 compounds, 4.5% hits | HFF cells, HCMV-luciferase reporter, 72 h; active compounds read low | activity change, negative = inhibition, % at 57.5 µM; in the data active = activity change below about -60%; inconclusive = no clear call, values can overlap the other calls; inactive = above about -39%
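Inhibition of viral replication was scored as loss of reporter luminescence in HFFs infected with HCMV-luciferase (MOI 1 PFU/cell) for 72 h; compounds tested at 2 doses, normalized to buffer and Salinomycin controls.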
MARV entry inh: blocks Marburg virus binding to or entry into cells; Marburg virus pseudotyped entry inhibition, cell reporter; 300,000 compounds, 1.8% hits; Potency, µM (doses to about 37.8 µM), most hits filed as inhibitors; calls by dose curve; tested in HEK293 cells
FMDV antiviral: foot and mouth disease virus antiviral activity; FMDV antiviral cell-based qHTS; Potency, µM (doses to about 57.9 µM), most hits filed as inhibitors; 410,000 compounds, 1.2% hits; AID 1159524; calls by dose curve; tested in HEK293T cells; also: read-out not given here; nearly all actives have a fitted effect of over 45% in size
HCV inhibitor: blocks hepatitis C virus | Huh7.5.1 HCVcc-Cre infection, luciferase reporter, 44 h | Potency, µM (top dose mostly 41.8 µM), most hits filed as inhibitors | AID 651820 | 340,000 compounds, 3.4% hits; active = well fitted inhibition curve with a large enough effect; inconclusive = small, poorly fitted or top-dose-only effect, or another doubt; inactive = no such curve, though single readings can be large or run the other way
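Antiviral activity was scored by luciferase reporter output from cells infected with HCVcc-Cre (~0.5 moi) in presence of compound, 44 h infection period, cells seeded 1,000/well 4 h prior.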
Lassa entry inh: Lassa virus entry inhibition; Lassa virus pseudotype entry inhibition, cell reporter; Potency, µM (top dose mostly 37.9 µM), hits mostly inhibitors; 300,000 compounds, 1.2% hits; AID 540256; calls by dose curve; tested in HEK293 cells; also: nearly all actives have a fitted effect of over 50% in size
A number is an active result; . = inactive; ? = inconclusive; / = not tested or not shown; + = active, no number; ! = not confirmed by another sample; [ ] = another dose, or the depositor's remark.

SMILES	HCMV antiviral	MARV entry inh	FMDV antiviral	HCV inhibitor	Lassa entry inh
FC(F)(F)c1cc(-c2cnc3ccc(NCc4ccco4)nn23)cc(C(F)(F)F)c1	.	/	/	/	/
CN1CCc2nc(SCC(=O)Nc3ccc(OC(F)(F)F)cc3)c(C#N)c(-c3cccs3)c2C1	.	?	.	13µM	.
CS(=O)(=O)N(CC(=O)N1CCCCCC1)c1cc(Cl)ccc1Cl	.	/	.	.	/
CC1=CC(C)(C)Nc2ccc(OC(=O)CN3C(=O)CCC3=O)cc21	-94.1	?	/	11.2µM	?
CC(C)(C)c1ccc(C(=O)Nc2cccc(C(=O)N3CCOCC3)c2)cc1	?	/	.	5.6µM	/
C=C1C(C)(C)[C@@H]2CC[C@]1(C(=O)Nc1nccs1)C2	/	.	/	/	/
CCc1nn2cc(-c3ccccc3)nc2s1	.	18µM	.	.	8.2µM
N=c1nc2n(cc1F)C1OC(CO)C(O)C1O2 (stereo unspecified)	-99	.	.	?	.
Oc1ccc(Br)cc1-c1nc2cnccn2c1NC1CCCCC1	?	?	/	?	.
Oc1c(C(Nc2ccccn2)c2ccccn2)ccc2cccnc12 (stereo unspecified)	-85	?	.	?	?
COc1cc(/C=C2\SC(=S)N(N(C)c3ccccc3)C2=O)ccc1O	-101.1	/	.	.	/
COC(=O)CC=C[C@@H](C)[C@H](NC(=O)OC)c1ccccc1Br	/	.	/	/	/
O=C(Cc1ccc2c(c1)OCO2)N1CCOc2ccc(CN3CCOCC3)cc2C1	/	/	.	/	/
CC[C@]12c3[nH]c4ccccc4c3CCN1C(=O)C(CC(=O)NCC13CC4CC(CC(C4)C1)C3)C[C@@H]2C(=O)N1CCN(C(=O)C2CC2)CC1 (stereo partly specified)	.	/	?	22µM	/
Cc1ccc(C(=O)Nc2ccc(C(=O)/C=C/c3cccs3)cc2)cc1	.	.	.	.	?
CCOc1cc([C@@H]2C[C@H]3CN(c4ccccc4)C(=O)[C@]34CCCN24)ccc1OC	-68.6	?	.	?	/
C=CCc1cc(C)ccc1OCCOCCn1ccnc1	-63	.	.	?	?
COc1ccc(N2CC(C)(C)C[C@H]2/C=C/C(=O)OC(C)(C)C)cc1	.	/	/	/	/
CCc1cccc(NC(=O)CCCn2nc(CC)n3c(cc4occc43)c2=O)c1	.	/	.	?	/
CCCCn1c(=O)[nH]c(=O)c2c1nc(-c1ccc(C)c([N+](=O)[O-])c1)n2CC	.	?	.	?	?
CC(=O)c1cccc(NC(=O)C(C)OC(=O)c2ccc(-n3cnnn3)cc2)c1 (stereo unspecified)	.	.	.	?	.
C#CCOCCOCCOCCNc1nc(N2CCN(C(=O)CCCCCCCCCCNC(=O)[C@@H](CCSC)n3cc(CCO)nn3)CC2)nc(N2CCN(C(=O)CCCCCCCCCCNC(=O)[C@@H]([C@H](C)O)n3cc(C)nn3)CC2)n1	-72	/	.	.	/
CS(=O)(=O)c1ccc(C(=O)Nc2cccc(-c3nc4ccccc4[nH]3)c2)cc1	.	/	?	?	/
COc1ccc(NC(=O)CCSc2ccc(C)cc2)cc1S(=O)(=O)Nc1ccccc1Cl	.	?	.	?	13µM
Cn1c(-c2cc(Cl)ccc2O)nc2c1c(=O)[nH]c(=O)n2Cc1ccccc1	.	2µM	?	?	?
SMILES	HCMV antiviral	MARV entry inh	FMDV antiviral	HCV inhibitor	Lassa entry inh
COc1cc2c(cc1OC)CN(CC(=O)Nc1ccc(C)cc1)CC2	.	?	.	.	.
CCc1ccccc1NC(=O)CSc1ccsc1[N+](=O)[O-]	-65.9	.	?	?	.
CC1(C)CC(NC(=O)c2ccc(Cl)c(S(=O)(=O)N(Cc3ccccc3)c3ccccc3)c2)CC(C)(C)N1	.	8.91µM	.	?	.
Cc1c(CCOC(=O)CC23CC4CC(CC(C)(C4)C2)C3)sc[n+]1CC(=O)c1ccccc1	-70.8	/	28.2µM	.	/
COc1ccc(-c2cc(C(F)(F)F)nc(NC3CCCC3)n2)cc1OC	.	?	.	2.2µM	?
CCN1C(N(C)CCc2c[nH]c3ccccc23)=N[C@@H](c2cccc(C(F)(F)F)c2)C(C(=O)OC)=C1C	/	/	.	25.1µM	/
O=C(Nc1cccc(C(=O)Nc2ccc(Cl)cn2)c1)c1ccccc1	.	/	.	13µM	/
Cc1onc(-c2cccc(Cl)c2Cl)c1C(=O)O/N=C(\N)c1ccc([N+](=O)[O-])o1	.	.	?	?	.
O=C(NCC1OCCc2ccccc21)c1ccc(NC(=O)c2ccc(Cl)cc2Cl)cc1 (stereo unspecified)	.	.	?	?	.
O=C1NNC(c2ccccc2)=N/C1=C\c1ccco1	.	.	.	.	.
CCO/C=C1\SC(=S)N(c2ccc(Cl)cc2)C1=O	.	.	.	.	.
Cc1ccc(-c2nnc3c4ccccc4c(-c4ccccc4)nn23)cc1	.	.	.	/	?
Cc1noc(-c2ccccc2OCC(=O)Nc2ccccc2[N+](=O)[O-])n1	?	.	.	/	?
COc1ccccc1NS(=O)(=O)c1ccc(C(=O)NCc2ccncc2)cc1	+	/	.	.	/
CN(C)S(=O)(=O)N1CCN(CC(O)COc2ccc3cc(Br)ccc3c2)CC1 (stereo unspecified)	.	?	.	31.6µM	.
CCN(CC(=O)Nc1ccc(NC(C)=O)cc1)C(=O)c1ccc(COc2ccc(C(C)(C)C)cc2)cc1	-61.6	/	.	?	/
CCCCCCCCCCCCCCCC[n+]1ccccc1	-97.9	?	15.8µM!	3.16µM	?
Cc1ccc(C)c(-c2nnc(NC(=O)c3ccc([N+](=O)[O-])o3)o2)c1	-74	.	.	?	?
COc1ccc(CCNc2ncnc3onc(C)c23)c(OC)c1	?	/	12.6µM	/	.
CCN(CC)CCN(Cc1cc2ccc(C)c(C)c2[nH]c1=O)C(=S)NCc1ccco1	-77.2	?	.	?	5.62µM
NC(=O)c1cccc(-c2ccc3c(c2)N(CC2CC2)C(=O)COC3)c1	.	/	/	/	/
CC1CCN(CCOc2cccc(Br)c2)CC1	.	?	.	.	?
COc1cccc(NC(=O)c2ccc(CN3CCc4ccccc4C3)cc2)c1	?	/	.	1µM	/
Cc1ccc(SCCN2CCN(CCc3ccccc3)CCC2=O)cc1	.	/	.	2.2µM	/
O=C(Nc1ccccc1)c1ccc(Nc2c([N+](=O)[O-])cc([N+](=O)[O-])c3ccccc23)cc1	-74.2	?	?	?	.
SMILES	HCMV antiviral	MARV entry inh	FMDV antiviral	HCV inhibitor	Lassa entry inh
CCCCNC(=O)C1C(c2ccc(OC)cc2)=Nc2ccccc2N1C(=O)c1ccc2ncccc2c1 (stereo unspecified)	?	/	.	/	/
Fc1ccc(COc2cccc(CNCc3ccncc3)c2)cc1	-71.1	6.31µM	.	?	.
CCOc1ccccc1NC(=O)CSC1=NN2CCCC(=O)N=C2S1	-80	?	.	.	.
CCOC(=O)Cc1csc(N/N=C/c2ccc(Cl)cc2)n1	.	?	.	.	.
N#CCCN(C(=O)COC(=O)c1cc(S(=O)(=O)N2CCOCC2)ccc1Cl)c1ccc(F)cc1	-71	.	.	.[8.37 µM]	.
CCCCC/C=C\C\C=C/C=C/C=C/[C@@H](SC[C@H](N)C(=O)NCC(=O)O)[C@@H](O)CCCC(=O)O	/	/	.[0.463 µM]	/	/
O=C1CCCN1C1CCN(Cc2ccccc2)S(=O)(=O)N1 (stereo unspecified)	.	/	.	/	/
